Measured values taken from the supplement of paper PMC6555819.

Tested on: VDR:RXRa (NR concentration 270 nM, RXRa partner concentration 90 nM)
Experiment: PBM binding z-score (relative to random genomic background probes); higher = stronger binding; sequences stand for … in GC…GCGATTGACAGCGTAGAATGAAGG
Procedure: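 Protein-binding microarray (Agilent 4x180K custom design, double-stranded 60-nt probes: 5' GC cap, 34-nt variable region, 24-nt constant primer region; full probe sequence given). Purified or IVT nuclear receptor:RXRα heterodimers (3:1 NR:RXRα, mostly 270:90 nM) or homodimers were incubated for 1 h in PBS with 2% milk and no ligand, then detected with Alexa488 antibodies. Fluorescence from o1-orientation probes (~5 replicates averaged) was converted to z-scores against 500 random hg19 background probes. Variable regions are seed direct-repeat (DR0–DR5) sites, all their single-nucleotide variants and half-site ablations.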

Row | Sequence | PBM binding z-score
1 | GCTAGCAGGCTATTTGGGTCACTCAATGACGGGC | 0.0221
2 | TTGAGTAGGTTAGGGGCATTCAGAATGGCGTCGA | 0.889
3 | AGTCGAAGTTCATCTAGGTAACGTAAGATATGCT | 3.51
4 | CAAACTAGGTCAAGAGGTGAAAGTCCGCTTCCCG | 2.93
5 | ACTATTAGTTGAGACCAGGGCAACCGATAGGTTG | -0.036
6 | ATCTCTAGGAAAAGTTCAGTGAAAGATCGATAGA | 1.2
7 | CCTATTACTTGACCATAAGGGCAACCGAAGCTCG | 0.976
8 | CAAACTGGGTCACCGGAAGGTCAAAGTCCGCATG | 5.93
9 | CCTTACGGGTCACTGACAGGTGATAGCATTTGGA | 4.2
10 | GCTGCTAGGTCAAGTTGGTCAGCTAACGGGTACG | 2.17
11 | GTACCAAGGTGAATAGGTCGTAGATGAGTAGGCG | 0.667
12 | CGTCCAAAGTCAGAGAGGTCAGTGAATGCCGAGT | 4.38
13 | ACTAGTTGGTCAGCTGAGGGCACACACAATTCGG | 1.2
14 | ATCTCTAGGTAAGACACAGTTCAGTGAAGAACGC | 1.14
15 | CGTCCAAGGTCAGAGAGGTCAGTGCATGCCGAGT | 7.42
16 | TCATATAGGTAAATGCTAGGGGAAAGTCCGATCT | 0.846
17 | CCTAGCAGGCCAATCTGGGTCACTCGAGGCTTGA | 0.491
18 | TCAGACAGGTTAAGGTAACTCAGGTACGCAGTCG | 1.53
19 | TCTTGTAGATCAAAGGTTAAGAAAGCCGAAGCCT | 1.37
20 | CCTCGGAGGGCAGAAGGTCAGAGCTGTCCGCTTT | 1.17

Row | Sequence | PBM binding z-score
21 | ATCGAAAGGTCGAAGGTGAGTATACCCACCCGAA | 2.91
22 | ATAATGAGGTTATTAAGATCAGGGAATTGCGGTC | 2.88
23 | TCGAGTAGGTTACCAATGGGGCCTTCAGCTTTCT | -0.371
24 | ATATGTAGGTTACATCCGGCTCATTCAGGCTATG | 0.412
25 | TTACCAAGGTGAAAGGTCTTTGATGCACGCCTTG | 0.479
26 | CCTACTGGGCCAATCAGAGGTCATTGATCATATG | 4.12
27 | ACTCGGAGGACAACGGTCAGAGCTACGCCAGTGA | -0.667
28 | CAAACTAGGTCAAGAGGTCAAAGTGCGCTTCCCG | 6.26
29 | CATACAGGGTCAGCTGGGCCAGAGTAGGGACGGC | 3.63
30 | ATCGAAAGGTCGTGCGGTGAGTATACAGAAAGGC | 3.46
31 | TCTGCTAGGTCAACGATGGTCAGCTGATCTGCTA | 1.73
32 | GATACAGGGCCAGCTAGAGGCCAGAGTATGGAAA | -0.843
33 | TCATATAGGTAATACAGGTGAATGTCGGCATCTA | 1.3
34 | CATCGGAGGACAACAGGAGGTCAGAGCTGCCAGA | 2.21
35 | ACAGACAGCTGAGTGAAGGTAACTCAGCTGGACG | -0.322
36 | TGTGAAAGTTCAAAGGTAACGTAAGTATCCACAC | 4.88
37 | ATCTCTAGGTACCAAGTTCAGTGAAAGAGAGGAC | 1.64
38 | CCTCGGAGGACAACAGGGGGTCAGAGCTGCCAGA | 3.17
39 | CGTCCATGGTCAAAGGTCAGTGAAGAGATGACGG | 3.39
40 | CCTATTAGTTGACCATGAGGGCAACCGAAGCTCG | 1.02
